{
  "source": "PubChem BioAssay (EPA / NIEHS)",
  "note": "Records with an inconclusive call do not appear. Calls of active or inactive are those of the source. How the source made its calls: active means hit-call score of the fitted dose curve at least 0.9, where 1 is the maximum; inconclusive means response in the unintended direction; inactive means score below 0.9.",
  "data": [
    {"experiment": "Tanguay_ZF_120hpf_NC_legacy: (Legacy) Oregon State University Tanguay Lab 120 Hour Post-fertilization zebrafish Assay for Notochord and Tail Malformation (AID 2283656)", "description": "Tanguay_ZF_120hpf_legacy is a whole embryo, multiplexed endpoint assay using zebrafish larvae exposed for 120 hours post fertilization on a 96-well plate.Tanguay_ZF_120hpf_NC_legacy is one of one assay component(s) measured or calculated from the Tanguay_ZF_120hpf_legacy assay. It is designed to make measurements of zebrafish development as detected with brightfield microscopy of developing zebrafish embryos.Data from the assay component Tanguay_ZF_120hpf_NC_legacy was analyzed into 1 assay endpoints. This assay endpoint, Tanguay_ZF_120hpf_NC_legacy, was analyzed in the positive analysis fitting direction relative to DMSO as the negative control and baseline of activity. Using a type of morphology reporter, gain-of-signal activity can be used to understand changes in developmentals as they relate to the whole embryo. To generalize the intended target to other relatable targets, this assay endpoint is annotated to the zebrafish development intended target family, where the subfamily is embryonic notochord morphogenesis.\nZebrafish husbandry: Tropical 5D wild-type adult zebrafish were housed in at an approximate density of 1000 per 100 gallon tank at the Sinnhuber Aquatic Research Laboratory, Oregon State University, Corvallis, OR. Each tank was kept at standard laboratory conditions of 28C on a 14-h light/10-h dark photoperiod in fish water consisting of reverse osmosis water supplemented with a commercially available salt (Instant Ocean). Spawning funnels were placed into the tanks the night prior, and embryos were collected and staged. To increase bioavailability, the chorion was enzymatically removed using pronase (63.6mg/ml, >/= 3.5U/mg, Sigma-Aldrich: P5147) at 4 hours post fertilization (hpf) using a custom automated dechorionator.Chemical exposures: Six hpf dechorionated embryos were placed 1 embryo per well in a 96-well plate prefilled with 90 ul of EM using automated embryo placement systems (AEPS). Ten microliters of each row of dilution plate 2 was added to 2 exposure plates. The final DMSO concentration used was 0.64% (vol/vol). Thirty-two embryos were also exposed to 5uM trimethyltin chloride (positive control). Plates were sealed to prevent evaporation and foil covered to reduce light exposure and kept in a 28C incubator. Embryos were statically exposed until 120 hpf. At 24 hpf, embryos were assessed for photomotor response using a custom photomotor response analysis tool (PRAT) and for developmental toxicity endpoints (MO24: mortality at 24 hpf, DP: developmental progression, SM: spontaneous movement, and NC: notochord distortion). At 120 hpf, locomotor activity was measured using Viewpoint Zebralab and assessed for 18 endpoints. Zebrafish acquisition and analysis program (ZAAP), a custom program designed to inventory, acquire, and manage zebrafish data, was used to collect developmental endpoints as either present or absent (i.e., binary responses were recorded). If mortality occurred for an embryo (at either 24 or 120 hpf), the non-mortality endpoints were not measured.", "values": [
      {"smiles": "S=C([S-])NCCNC(=S)[S-].[Mn+2]", "outcome": "inactive"},
      {"smiles": "CCCOC(=O)NCCCN(C)C", "outcome": "inactive"},
      {"smiles": "O=C(c1ccccc1)C1CCCCC1", "outcome": "inactive"},
      {"smiles": "COc1c(Cl)ccc(Cl)c1C(=O)O", "outcome": "inactive"},
      {"smiles": "CCCCOCCOCCOCc1cc2c(cc1CCC)OCO2", "outcome": "inactive"},
      {"smiles": "CCCCC(CC)CN1C(=O)C2C3C=CC(C3)C2C1=O", "note": "(stereo not given)", "outcome": "inactive"},
      {"smiles": "CCOC(=O)NCCOc1ccc(Oc2ccccc2)cc1", "outcome": "inactive"},
      {"smiles": "C=CCOC(Cn1ccnc1)c1ccc(Cl)cc1Cl", "note": "(stereo not given)", "outcome": "inactive"},
      {"smiles": "CC1(C)C(C=C(Cl)Cl)C1C(=O)OCc1cccc(Oc2ccccc2)c1", "note": "(stereo not given)", "outcome": "inactive"},
      {"smiles": "C#C[C@]1(O)CC[C@H]2[C@@H]3CCC4=CC(=O)CC[C@@H]4[C@H]3CC[C@@]21CC", "outcome": "inactive"},
      {"smiles": "CC(C)(C)[C@@H](O)[C@@H](Cc1ccc(Cl)cc1)n1cncn1", "outcome": "inactive"},
      {"smiles": "CSC(=O)c1cccc2nnsc12", "outcome": "inactive"},
      {"smiles": "O=C(Nc1ccc([N+](=O)[O-])cc1Cl)c1cc(Cl)ccc1O", "outcome": "inactive"},
      {"smiles": "CCOC(=O)C(C)Oc1ccc(Oc2nc3ccc(Cl)cc3o2)cc1", "note": "(stereo not given)", "outcome": "inactive"},
      {"smiles": "O=C(O)C1(C(=O)Nc2ccc(Cl)cc2Cl)CC1", "outcome": "inactive"},
      {"smiles": "CCOC(=O)C(C)Oc1ccc(Oc2cnc3cc(Cl)ccc3n2)cc1", "note": "(stereo not given)", "outcome": "inactive"},
      {"smiles": "CCCCCCC(C)OC(=O)COc1nc(F)c(Cl)c(N)c1Cl", "note": "(stereo not given)", "outcome": "inactive"},
      {"smiles": "N#CSCSc1nc2ccccc2s1", "outcome": "inactive"},
      {"smiles": "CCCCCOC(=O)COc1cc(N2C(=O)C3=C(CCCC3)C2=O)c(F)cc1Cl", "outcome": "inactive"},
      {"smiles": "CN(C)C(=O)Nc1ccc(Cl)c(Cl)c1", "outcome": "inactive"},
      {"smiles": "CCOC(=O)COc1cc(-n2ncc(C(F)(F)F)c(C)c2=O)c(F)cc1Cl", "outcome": "inactive"},
      {"smiles": "COC(=O)c1ccc(I)cc1S(=O)(=O)NC(=O)Nc1nc(C)nc(OC)n1", "outcome": "inactive"},
      {"smiles": "CCN(CC)C(=O)c1cccc(C)c1", "outcome": "inactive"},
      {"smiles": "OB(O)O", "outcome": "inactive"},
      {"smiles": "CCSC(=O)N(CC(C)C)CC(C)C", "outcome": "inactive"},
      {"smiles": "CC(C)(c1ccc(O)cc1)c1ccc(O)cc1", "outcome": "inactive"},
      {"smiles": "c1ccc(Nc2ccccc2)cc1", "outcome": "inactive"},
      {"smiles": "C[C@]12C[C@H](O)[C@H]3[C@@H](CCC4=CC(=O)CC[C@@]43C)[C@@H]1CC[C@@H]2C(=O)CO", "outcome": "inactive"},
      {"smiles": "CCCCC(CC)COC(=O)c1ccccc1C(=O)O", "note": "(stereo not given)", "outcome": "inactive"},
      {"smiles": "O=C(O)c1ccccc1", "outcome": "inactive"},
      {"smiles": "CCC(C)OC(=O)N1CCCCC1CCO", "note": "(stereo not given)", "outcome": "inactive"},
      {"smiles": "CC(C)CCCCCCc1ccc(O)cc1", "outcome": "inactive"},
      {"smiles": "CCOC(=O)c1ccc(O)cc1", "outcome": "inactive"},
      {"smiles": "COCCO", "outcome": "inactive"},
      {"smiles": "CCCN(CCC)C(=O)SCC", "outcome": "inactive"},
      {"smiles": "Oc1ccc(C(c2ccc(O)cc2)C(Cl)(Cl)Cl)cc1", "outcome": "inactive"},
      {"smiles": "CCCOC(=O)c1ccc(C(=O)OCCC)nc1", "outcome": "inactive"},
      {"smiles": "CCN(Cc1c(F)cccc1Cl)c1c([N+](=O)[O-])cc(C(F)(F)F)cc1[N+](=O)[O-]", "outcome": "inactive"},
      {"smiles": "O=C(c1ccc(O)cc1O)c1ccc(O)cc1O", "outcome": "inactive"},
      {"smiles": "CCCCOC(=O)C(C)Oc1ccc(Oc2ccc(C(F)(F)F)cn2)cc1", "note": "(stereo not given)", "outcome": "inactive"}
    ]}
  ]
}
